Test results published in PubChem BioAssay AID777 (Sanford-Burnham Center for Chemical Genomics, 2007).
About 19,000 (20%) of roughly 96,000 compounds were called active. The list is a sample of the results. Values without a mark were called inactive.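 Rule for the calls: active = blocking of liver enzyme CYP2C9 beyond about 50% at 5 µM (limit read from the data); inactive = the rest.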

What follows are molecules tested against Cytochrome P450 2C9 (Homo sapiens) (UniProt P11712) (assay: blockers of cytochrome P450 2C9 activity – biochemical, luminescence, ADME assay, primary screen (AID 777)). Conditions: CYP2C9 Supersomes, luciferin-H conversion, at 5 µM, hits give high values.
Sequence of Cytochrome P450 2C9 (Homo sapiens) (P11712 whole entry, looked up): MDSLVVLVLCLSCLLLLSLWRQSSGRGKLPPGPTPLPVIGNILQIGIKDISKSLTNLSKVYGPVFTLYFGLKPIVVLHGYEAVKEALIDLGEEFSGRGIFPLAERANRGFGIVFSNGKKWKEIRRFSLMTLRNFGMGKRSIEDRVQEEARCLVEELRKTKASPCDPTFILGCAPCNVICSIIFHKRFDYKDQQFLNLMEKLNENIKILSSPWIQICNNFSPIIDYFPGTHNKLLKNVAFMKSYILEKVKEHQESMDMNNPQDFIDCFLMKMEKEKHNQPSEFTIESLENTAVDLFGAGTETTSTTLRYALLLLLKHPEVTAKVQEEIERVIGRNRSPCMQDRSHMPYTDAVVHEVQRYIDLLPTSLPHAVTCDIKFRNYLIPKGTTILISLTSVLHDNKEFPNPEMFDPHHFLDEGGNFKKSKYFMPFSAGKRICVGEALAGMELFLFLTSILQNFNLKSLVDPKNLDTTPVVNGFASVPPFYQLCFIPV

SMILES | inhibition
COCCOC(=O)C1=C(C)N=c2s/c(=C\c3cccs3)c(=O)n2C1c1cccs1 (stereo not given) | 41.5%
Cc1nnc(NC(=O)Cn2c(=O)sc3ccccc32)s1 | 67.6% (active)
CCOC(=O)C(Sc1ncc(C#N)c(N)n1)C(C)C (stereo not given) | 25.3%
CCN(CC)C(=O)CSc1nc2ccccc2n1CC(=O)N1CCN(c2ccccc2OC)CC1 | 51.4% (active)
Cn1c2c(c(=O)n(C)c1=O)CN(Cc1ccco1)CN2 | -11.6%
COc1ccc(NS(=O)(=O)c2ccc(NC(C)=O)cc2)cc1OC | -8.7%
CCC(C)NC(=O)N[C@@H](CCSC)C(=O)O (stereo not given in full) | 8.8%
COc1ccc(C2=NOC3(CC(=O)N(c4ccc(C)cc4)C3=O)C2)cc1 (stereo not given) | 12%
CC(=O)c1ccc(Cc2ncc(C(F)(F)F)cc2Cl)s1 | -2.6%
COc1ccc(-c2cc(C(=O)NC(C(=O)O)C(C)C)c(C)o2)cc1OC (stereo not given) | 21%
COc1cc(Cl)c(S(=O)(=O)N2CCN(Cc3ccc4c(c3)OCO4)CC2)cc1Cl | 20.7%
COc1ccc(C2C(C#N)=C(/N=C/N3CCOCC3)OC3=C2C(=O)CC(C)(C)C3)cc1OC (stereo not given) | 69% (active)
Cn1c(=O)c2c(ncn2CC(=O)N2CCN(c3ccccc3)CC2)n(C)c1=O | 6.8%
Cc1nc(-c2ccccc2)sc1C(=O)/C=C/c1ccccc1 | 15.9%
CCCc1nc2sc3c(c2c(=O)n1NC(=O)CCCl)CCCC3 | 85% (active)
CCN(CC(=O)NC(C)C)C(=O)CCNC(=O)c1ccc(Cl)cc1 | 6.3%
CC(Sc1sc(=S)sc1SC(C)C(=O)O)C(=O)O (stereo not given) | 10.2%
CC(=O)Nc1ccc(N2C(=O)C3C4CC(=O)C(c5ccccc54)C3C2=O)cc1 (stereo not given) | -8.5%
O=[N+]([O-])c1ccccc1OCCCCN1CCCCC1 | -4%
CCN(CC)S(=O)(=O)c1cccc(C(=O)Nc2ccccc2)c1 | 38.7%
COc1cccc(-c2nnc(NC(=O)c3ccc(S(=O)(=O)N(CC(C)C)CC(C)C)cc3)o2)c1 | 58.9% (active)
C=CCOC(=O)C1=C(C)NC(SCC(=O)OCC)=C(C#N)C1c1ccc(C)cc1 (stereo not given) | 64.3% (active)
O=C(NC1CCCCC1)N1CCc2[nH]c3ccccc3c2C1 | 27.9%
Cc1ccccc1-c1nc(CS(=O)(=O)CC(=O)N2CCc3ccccc3C2)c(C)o1 | 72.4% (active)
O=C(CN1CCN(S(=O)(=O)c2ccc3ccccc3c2)CC1)NC(=O)NC1CCCCC1 | -18.3%

SMILES | inhibition
O=C1c2cccc3cccc(c23)N1CN1CCN(c2ccccn2)CC1 | -43%
COc1ccc(N=Cc2c(O)[nH]c3ccccc23)cc1OC | 2.9%
COC(=O)CN(C(=S)Nc1ccc(Cl)cc1)C1CC(=O)N(c2ccc(OC)cc2)C1=O (stereo not given) | 43.6%
O=C(Nc1ccc2c(c1)OCCO2)c1ccncc1 | 46.2%
O=C(CN(CC1CCCO1)C(=O)CNS(=O)(=O)c1ccccc1)NCc1ccccc1 (stereo not given) | 2.4%
CCCN1Cc2cccc(C(=O)NCc3ccccc3)c2C1=O | 16.3%
COc1ccc(CC(=O)n2nc(-c3cccnc3)nc2N)cc1 | 9%
COC(=O)c1cc(OC)c(OC)cc1NC(=O)CSc1ccc(C)cc1 | 21.1%
COc1ccccc1N1CCN(Cc2nnnn2CCc2ccccc2)CC1 | 75% (active)
COc1cccc(OCCOc2cccc(/C=N/n3cnnc3)c2)c1 | 40%
Cc1ccccc1NC(=O)NCc1ccco1 | -34.3%
CCOc1cc(C(=S)N2CCOCC2)ccc1O | -10.2%
O=C(NCC1CCCO1)c1ccc2ccccc2n1 (stereo not given) | -36.5%
COc1ccc(-n2c(SCC(=O)Nc3sc4c(c3C#N)CCCC4)nnc2-c2ccc(O)cc2)cc1 | 33.9%
Cn1nc([N+](=O)[O-])nc1Sc1ccc(C(C)(C)C)cc1 | 12.1%
COc1cc(C2C(C(=O)c3ccc(C)o3)=C(O)C(=O)N2Cc2cccnc2)ccc1O (stereo not given) | 19.4%
O=C(CCN1C(=O)c2ccccc2C1=O)Nc1ccncc1 | 65.7% (active)
COc1cccc(N(CC(=O)N2CCc3ccccc3C2)S(C)(=O)=O)c1 | 14.5%
CC(=O)Nc1nc(C)c(Cc2ccccc2)c(=O)[nH]1 | -0.9%
O=C1c2cccnc2C(Nc2ccc(S(=O)(=O)N3CCCCCC3)cc2)N1Cc1ccccc1 (stereo not given) | 53.4% (active)
CCc1ccccc1NC(=O)CSc1nnc([C@@H](NC(=O)OC(C)(C)C)C(C)CC)o1 (stereo not given in full) | 66.7% (active)
O=C(O)c1cc2ccccc2c(=O)s1 | -1.7%
COc1ccc(OC)c(Nc2nc(-c3ccc(O)c(O)c3)cs2)c1 | 24.3%
CN(c1cccc(NC(=O)Nc2ccc(Cl)cc2)c1)S(C)(=O)=O | 30.6%
Cc1cccc(-n2ncc(C#N)c2-n2cccc2)c1 | 39.8%
